Screening data (PubChem)
An excerpt weighted towards active compounds, which were near 3.8% of everything screened.
tim23-1 inh – inhibits growth of tim23-1 mutant yeast | S. cerevisiae tim23-1 growth, BacTiter-Glo luminescence, 24 h | inhibition, % at 20 µM | AID 463212 | 330,000 tested, 1.3% active;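 active means growth inhibition of the mutant yeast at or above 50%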;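 further: temperature-sensitive mutant grown at 25 °C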
CR mimetic SO – yeast age-related superoxide inhibition as caloric restriction mimetic | 330,000 tested, 0.18% active | S. cerevisiae aged cells, superoxide DHE fluorescence; active compounds read low | superoxide response (% of plate mean), % at 10 µM;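 active means superoxide response under a set limit, about three screen SD below normal, cut at about 65% in these data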;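 further: yeast aged for seven days with compound at 30 °C before DHE staining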
tim10-1 inh – tim10-1 yeast growth inhibition. S. cerevisiae tim10-1 ts strain growth, BacTiter-Glo, 24 h. inhibition, % at 20 µM. 330,000 tested, 2.2% active. AID 463190;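 active means inhibition of at least 40%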;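 further: mutant grown at 25 °C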
NALP3 yeast inh – inhibitors of NALP3 inflammasome in yeast. 330,000 tested, 0.39% active. inhibition, % at 10 µM. Yeast reconstituted NLRP3/ASC/caspase-1, beta-gal luminescence, 24 h. AID 2825;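 active means inhibition of 50% or more; inactive means inhibition below 50%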
TIM10 inh – TIM10 yeast growth inhibition | S. cerevisiae TIM10 strain growth, BacTiter-Glo luminescence, 24 h | inhibition, % at 10 µM | 330,000 tested, 1.4% active;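 active means inhibition of 40% or more at the single tested concentration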;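 further: wild-type TIM10 isogenic control strain grown at permissive 25 °C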
NALP3 yeast conf – confirmation of NALP3 inhibitors in yeast; shares compounds with NALP3 yeast inh; yeast expressing human NALP3, luminescence; inhibition, % at 10 µM; 1,300 tested, 81% active; in the data active means inhibition above about 48%
Casp1-ASC yeast – active in yeast caspase-1-ASC counter-screen for NALP3 inhibitors; shares compounds with NALP3 yeast inh; yeast expressing Caspase-1-ASC, luminescence counter screen; inhibition, % at 10 µM; 1,000 tested, 66% active; AID 488784
NALP3 retest – retest-confirmed inhibitor of NALP3 in yeast; shares compounds with NALP3 yeast inh; yeast expressing human NALP3, luminescence read-out; inhibition, % at 10 µM; 1,000 tested, 53% active
tim10-1 conf – confirmation of tim10-1 mutant yeast growth inhibitors. inhibition, % at 20 µM. AID 463213. S. cerevisiae tim10-1 ts strain growth, BacTiter-Glo, 24 h. 7,400 tested, 56% active. shares compounds with tim10-1 inh;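 active means inhibition of yeast growth at or above a set limit in either of two repeat tests at 20 µM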;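 further: tim10-1 mutant grown at permissive 25 °C to find synthetic lethal compounds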
TIM10 conf – confirmation of TIM10 yeast growth inhibitors | AID 463215 | inhibition, % at 10 µM | shares compounds with TIM10 inh | S. cerevisiae tim10 strain growth, BacTiter-Glo luminescence, 24 h | 4,600 tested, 63% active;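 active means inhibition of yeast growth at or above a set limit in either of two replicates at 10 µM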; further: this counterscreen used the strain with wild-type TIM10
tim23-1 conf – tim23-1 yeast growth inhibition, confirmed; shares compounds with tim23-1 inh; S. cerevisiae tim23-1 growth, BacTiter-Glo luminescence, 24 h; inhibition, % at 20 µM; 4,400 tested, 83% active;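 active means inhibition above about 39% in either of two replicate wells at 20 µM, limit read from the data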;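 further: temperature-sensitive tim23-1 mutant grown at 25 °C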
A number is an active result; 0 = inactive; - = not tested or not shown; + = active, no number. Unless noted, no stated cut-off is given here; in the data, active means inhibition above about 50%; inactive means the rest.

SMILES	tim23-1 inh	CR mimetic SO	tim10-1 inh	NALP3 yeast inh	TIM10 inh	NALP3 yeast conf	Casp1-ASC yeast	NALP3 retest	tim10-1 conf	TIM10 conf	tim23-1 conf
C=CCSc1n[nH]c(-c2ccc(OCCC)cc2)n1	66	0	0	57	46	73	56	0	-	41	38
Cc1c(Cl)sn(-c2ccc(Cl)cc2)c1=O	55	-	96	56	97	0	69	0	98	100	99
O=C1N/C(=N/O)S/C1=C/c1cccc([N+](=O)[O-])c1	0	0	0	0	0	-	-	-	-	-	-
O=C1Nc2ccccc2/C1=C/c1ccccc1F	52.8	0	0	53.2	55.9	53.1	0	0	-	57.2	45.0
C=CCOc1ccccc1C(=O)/C=C1/C(=O)Nc2ccccc21	89	0	50	59	80	75	53	59	+	64	0
CCC(=O)NCCn1ccc2ccccc21	0	0	0	0	0	-	-	-	-	-	-
Cn1c2c(c(=O)n(C)c1=O)C(C(F)(F)F)(C(F)(F)F)N=C(c1ccc(Cl)cc1)N2	59	0	61	54	0	92	77	88	59	-	51
O=C(c1ccc(N2C(=O)c3ccccc3C2=O)cc1)N1CCCCC1	0	0	0	0	0	-	-	-	-	-	-
O=C(Nc1ccc(Cl)cn1)C1CC1	0	0	0	0	0	-	-	-	-	-	-
CC(C)Cc1cc(CN2CCC(CO)(Cc3cccc(C(F)(F)F)c3)CC2)[nH]n1	0	0	0	0	0	-	-	-	-	-	-
Cn1ncc([N+](=O)[O-])c1C(=O)N1CCCCCC1	0	-	0	0	0	-	-	-	-	-	-
CCCCCCn1c(=O)c(Cc2ccccc2)c(O)c2ccccc21	0	0	0	0	0	-	-	-	-	-	-
O=S(=O)(NC1CCN(S(=O)(=O)c2ccc3c(c2)OCCO3)C1)c1c(F)cccc1F (stereo unspecified)	0	0	0	0	0	-	-	-	-	-	-
O=C(Nc1cccc(Cl)c1)c1ccccc1	62.0	0	0	82.6	57.8	92.6	91.4	82.6	-	57.4	76.1
O=C(C1CCCN(CCCc2ccccc2)C1)N1CCCCCC1 (stereo unspecified)	0	0	0	0	0	-	-	-	-	-	-
CCOC(=O)C1CCN(C(=O)c2cc3c(OC)c(OC)c(OC)cc3[nH]2)CC1	0	0	0	0	0	-	-	-	-	-	-
O=C(NCCN1CCCCC1)Nc1ccc(F)cc1F	0	0	0	0	0	-	-	-	-	-	-
CCCNC(=O)c1ccc(-c2nc3ccccc3s2)s1	55.6	0	0	58.4	54.8	76.2	0	0	-	32.8	76.7
O=C(NC(=S)Nc1ccccc1F)C1CCCCC1	53.8	0	40.3	51.7	0	72.1	72.1	63.2	0	-	48.2
CCOC(=O)c1cc(OC(=O)c2ccccc2OC)n(-c2ccccc2)n1	0	0	0	0	0	-	-	-	-	-	-
CN1CCSc2ccc(C(=O)Nc3cccc(F)c3)cc21	68	0	0	67	47	82	-	-	-	51	71
Cc1nc(Nc2nc3c(c(=O)[nH]2)CCC3)nc2ccccc12	64	0	60	77	83	71	0	0	72	75	62
CCOc1ccccc1C(=O)Nc1cc(Cl)ccc1O	85	0	62	52	59	72	66	53	54	52	0
